IL1B secr inh: blocks inflammasome-driven IL-1 beta release. activity change, % at 57.5 µM. THP-1 LPS/ATP IL-1B secretion, AlphaLISA, 16 h; stronger effect = lower value. hit rate 4.7% among 360,000; in the data active means activity change below about -50%; inconclusive means mostly about -30% to -49%; further: on the % scale 0 is the no-effect control and ±100 the full control effect
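THP-1 cells pretreated 1 hr with compounds (up to 57.5 uM final), then stimulated with LPS (250 ng/mL final) plus ATP (1.25 mM final); secreted IL-1B measured by AlphaLISA after 16 hr, decreased signal indicating inhibition.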
Gal4-VP16 FLuc: Gal4-VP16 reporter inhibition counter-screen. Drosophila S2 Gal4-VP16 UAS-luciferase, luminescence, 20 h. Potency, µM (highest dose often 53.6 µM), for the others: at the highest dose activity, negative = inhibition, actives largely listed as inhibitors. hit rate 3.5% among 310,000. AID 2546;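 further: Gal4-VP16 expression switched on by copper sulfate through the metallothionein promoter; potency means the concentration at half of the fitted maximal effect; on the % scale 0 is the no-effect control and ±100 the full control effect; nearly all actives have a fitted effect of over 50% in size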
MCF10A rereplic: inducers of DNA re-replication in MCF 10A breast cells; MCF 10A DNA re-replication, Hoechst nuclear intensity, 48 h; Potency, µM (series often up to 46.1 µM), for the others: top-dose activity, positive = re-replication, actives largely listed as activators; hit rate 2.9% among 350,000; further: potency means the concentration at half of the fitted maximal effect; % of control where 0% means no effect; nearly all actives have a fitted effect of over 50% in size
SW480 rereplic: inducers of DNA re-replication in SW480 colon cancer cells. SW480 DNA re-replication, Hoechst DNA content imaging, 48 h. Potency, µM (top dose mostly 46.1 µM), for inactives: at the highest dose re-replication activation, usual class: activators. hit rate 1.8% among 340,000. AID 624297; further: potency means the concentration at half of the fitted maximal effect; % of control where 0% means no effect; nearly all actives have a fitted effect of over 55% in size
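Compounds, transferred as 23 nL by pin tool, were incubated with cells for 48 hr; DNA content per nucleus was then quantified by Hoechst staining and fluorescence plate imaging.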
RORgamma inh: ROR gamma (mouse) transcription inhibition | Drosophila S2 Gal4-RORgamma UAS-luciferase reporter, 20 h | AID 2551 | P51450 | hit rate 5.4% among 310,000 | Potency, µM (titrated, usually from 53.6 µM), without a hit: at the top dose activity change, negative = inhibition, actives largely listed as inhibitors; further: potency means the concentration at half of the fitted maximal effect; on the % scale 0 is the no-effect control and ±100 the full control effect; nearly all actives have a fitted effect of over 60% in size
Target sequence (P51450 whole entry, looked up, the tested form may be a part): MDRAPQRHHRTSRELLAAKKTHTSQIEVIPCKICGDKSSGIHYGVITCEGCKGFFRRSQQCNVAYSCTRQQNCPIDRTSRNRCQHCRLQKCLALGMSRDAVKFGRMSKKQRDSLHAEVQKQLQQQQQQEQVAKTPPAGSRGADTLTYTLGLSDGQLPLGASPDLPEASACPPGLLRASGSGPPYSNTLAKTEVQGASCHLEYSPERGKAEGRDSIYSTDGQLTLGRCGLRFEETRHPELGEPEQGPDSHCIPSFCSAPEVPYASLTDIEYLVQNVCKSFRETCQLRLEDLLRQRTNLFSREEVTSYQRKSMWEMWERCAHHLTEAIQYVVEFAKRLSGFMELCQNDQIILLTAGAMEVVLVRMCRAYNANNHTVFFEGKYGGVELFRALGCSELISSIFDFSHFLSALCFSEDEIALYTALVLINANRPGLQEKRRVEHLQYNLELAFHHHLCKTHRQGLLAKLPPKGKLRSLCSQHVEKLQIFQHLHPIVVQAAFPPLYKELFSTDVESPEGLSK
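Schneider cells (Drosophila), stable Gal4 DBD–ROR gamma + UAS-luc; 1 hr cmpd preincubation; Cu2+ induction 700 uM final; 20 hr ambient; luminescence.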
Starred values were filed as active, the others as inactive; ? = inconclusive; . = no result shown; [ ] = dose if it differs, or a comment. An excerpt weighted towards active compounds, which were near 11% of everything screened. Unless noted, the call rests on the fitted dose curve; in most records, active means well fitted curve in the direction sought with a large enough effect; inconclusive means small, poorly fitted or top-dose-only effect, or another doubt; inactive means no such curve, though single readings can be large; an effect the other way counts as inactive or inconclusive.

SMILES	IL1B secr inh	Gal4-VP16 FLuc	MCF10A rereplic	SW480 rereplic	RORgamma inh
COC(=O)C1=CN(Cc2ccc(OC)c(OC)c2)C=C(C(=O)OC)C1c1ccc(O)cc1	0	5%	?	99%	27%
Cc1ccc(F)c([C@H]2[C@@H]3C=CCC[C@@]3(C)C(=O)N2Cc2ccccc2)c1	32	0%	23µM*	-4%	20%
COc1cc2c3nnc(-c4ccccc4)c-3cn(Cc3ccccc3F)c2cc1OC	-115*	?	23µM*	23µM*	8.9µM*
CCOC(=O)CS(=O)(=O)c1ccc(O)cc1	-92*	-10%	2%	-35%	-13%
COc1ccccc1C(=O)NC(=S)/C=C1/N(C)c2ccccc2C1(C)C	?	3%	?	2%	4%
COc1cc(CCC(=O)OCC(=O)Nc2sccc2C(N)=O)cc(OC)c1OC	5	.	-20%	16µM*	.
Cc1cccc(N2CCN(C(=O)CCC(=O)N3CC(C)Oc4ccc(C)cc43)CC2C)c1 (stereo unspecified)	-26	-9%	11%	6%	35%
COc1ccc(C(=O)Oc2c(C)occc2=O)cc1OC	8	9%	0%	-2%	22%
Cc1ccc(C(NC(=O)c2cccc(S(=O)(=O)N3CCN(C)CC3)c2)c2ccccc2)cc1 (stereo unspecified)	?	.	?	1%	.
C/C(=N\OCC(=O)OCC(=O)N(C)c1ccccc1)c1ccc2c(c1)OCO2	-3	.	-1%	-8%	.
Cc1csc(CN(C)C(=O)C2CCC(=O)N(CCN(C)C)C2)n1 (stereo unspecified)	-15	-7%	-7%	-7%	-9%
CC1CCN(S(=O)(=O)c2ccc3c(c2)N(C)C(=O)CC(=O)N3C)CC1	3	-1%	3%	-5%	-25%
COc1cc(/C=N/NC(=O)c2cccnc2)ccc1OS(=O)(=O)c1cc(C)ccc1C	-76*	?	?	?	-58%
Cc1cc2[nH]c(=O)c(=O)[nH]c2cc1S(=O)(=O)NC1CCCCC1C (stereo unspecified)	0	?	6%	-1%	-43%
CCN(CC)S(=O)(=O)c1ccc(N=Nc2c(C)[nH]n(C(N)=S)c2=O)cc1	3	0.013µM*	?	-6%	0.05µM*
Cc1c(C(=O)N2CCCCC2)c(S(=O)(=O)N2CCC(C)CC2)c(C)n1C	-15	1%	-1%	1%	-13%
CC(C)(C)NC(=O)CSC(=Nc1cccc(F)c1)NC#N	-97*	-14%	5%	-2%	-28%
O=C(/C=C/c1ccc(NC(=O)c2ccccc2-c2ccccc2C(=O)O)cc1)c1ccccc1	-62*	?	?	11%	11µM*
COc1ccc(-c2sc3ccccc3c2-c2cc(OC)ccc2C=O)cc1	78	.	.	.	.
FC(F)(F)c1ccc(CSc2ccccn2)cc1	-61*	0%	-1%	-4%	4%
COc1ccc(Cc2nnc(NC(=O)Nc3cccc(OC)c3)s2)cc1	44	-2%	-13%	2%	-35%
CN(C)c1ccc(C(=N)c2ccc(N(C)C)cc2)cc1	.	23%	.	.	-16%
O=C(CN1CCc2ccccc2C1)Nc1ccccc1N1CCCCCC1	-13	14%	13µM*	?	7%
CCN(C)C1CN(Cc2cn(Cc3ccc(C)cc3)nn2)S(=O)(=O)C1 (stereo unspecified)	12	.	.	.	.
COc1ccccc1/C=N/NC(=O)C(C)Cn1cnc2ccccc21 (stereo unspecified)	32	6%	12%	-11%	11µM*
SMILES	IL1B secr inh	Gal4-VP16 FLuc	MCF10A rereplic	SW480 rereplic	RORgamma inh
Cc1cccc2cc(C(c3nnnn3Cc3ccccc3)N3CCCc4ccccc43)c(=O)[nH]c12 (stereo unspecified)	46	-17%	5.2µM*	4.6µM*	-5%
O=C(CCl)Nc1ccc(-c2ccccc2)cc1	-97*	?	16µM*	?	25µM*
COc1cccc(/C=N/NC(=S)NCc2ccco2)c1OC	-2	?	0%	-32%	3.5µM*
COc1ccc(C(Nc2cc(C)ccn2)c2ccc3ccc(C)nc3c2O)cc1 (stereo unspecified)	5	3.5µM*	0%	?	2.5µM*
COc1cc2c3nnc(-c4ccc(F)cc4)c-3cn(Cc3ccccc3F)c2cc1OC	-60*	5µM*	9.2µM*	?	6.3µM*
CCc1n[nH]c(=S)n1/N=C/c1cccc2ccccc12	7	7.9µM*	?	-6%[9.22 µM]	7.1µM*
CCCCCCc1c(C[C@H](N)C(=O)O)o[nH]c1=O	.	0%	.	.	14%
CCN1/C(=C/c2ccc3ccccc3[n+]2CC)C=Cc2ccccc21	-55*	2.8µM*	-1%	1%	8.9µM*
COc1cc2c(cc1OC)-c1cc(Nc3cccc(F)c3)nc(=O)n1CC2	-26	-13%	-2%	-5%	11%
CON(C)C(=O)/C=C/c1ccc([B-](F)(F)F)cc1	0	.	-55%	?	.
CCOC(=O)C1=CCN(S(=O)(=O)c2ccccc2[N+](=O)[O-])C1c1ccc(C)cc1 (stereo unspecified)	48	.	.	.	.
Cc1ccccc1NC(=S)N(Cc1cccs1)C1CCCCC1	-3	4%	19%	1%	13µM*
O=C(N/N=C/C=C/c1ccccc1)c1cccc(Br)c1	-26	5µM*	?	3%	1µM*
N#Cc1ccc(NC(=O)Cn2cnc([N+](=O)[O-])c2)cc1	34	-1%	-4%	5%	-14%
O=C1CSC(=S)N1c1cccnc1	3	7%	?	?	-1%
Nc1nc(-c2ccccc2)cc(-c2ccccc2O)n1	-61*	2%	-4%	1%	?
O=C(c1cc2nc(-c3ccccc3)cc(-c3ccccc3)n2n1)N1CCCC1	-67*	-15%	-9%	?	20%
Nc1c(C2CCCCC2)c(=O)on1C(=O)c1ccccc1	13	.	15µM*	6%	.
Cc1cc(C)c2nc(N3C(=O)C(O)=C(C(=O)c4ccco4)C3c3cccc(O)c3)sc2c1 (stereo unspecified)	-14	.	21µM*	1%	.
CCn1c(/N=C/c2ccc(OC)cc2O)nc2ccccc21	21	?	?	?	20µM*
O=c1[nH]c(Cc2ccccn2)nc2scc(-c3ccc(Cl)cc3)c12	-15	?	?	-7%	5.6µM*

Compound activity from PubChem BioAssay.
